What all share (assay): NCI-60 one-dose screen, 48 h (100 = growth as untreated, 0 = no growth, -100 = all killed)
What all share (conditions): 10 µM unless noted

For experiment [1], the system named is NCI-H23 lung.
For experiment [2], the system named is NCI-H226 lung.
The test system of experiment [3] is NCI-H322M lung.
In experiment [4] the test system is HOP-62 NSCLC.
Experiment [5] concerns NCI-H460 lung.
In experiment [6] the test system is HOP-92 NSCLC.
Experiment [7] concerns NCI-H522 lung.
In experiment [8] the test system is A549/ATCC NSCLC.
Experiment [9] concerns 786-0 renal.
Experiment [10] deals with COLO 205 colon.
In experiment [11] the test system is DU-145 prostate.
In experiment [12] the test system is K-562 leukemia.
The subject of experiment [13] is MALME-3M melanoma.
Experiment [14] has as its system MDA-MB-231 breast.
Experiment [15] deals with RXF 393 renal.
The subject of experiment [16] is SF-268 CNS.
The subject of experiment [17] is SF-295 CNS.
For experiment [18], the system named is SF-539 CNS.
In experiment [19] the test system is UACC-257 melanoma.
The subject of experiment [20] is M14 melanoma.

Compounds without any hit were thinned out: in the full panel of roughly 83,000, 20% have a hit.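 Percent growth is the endpoint: 0 to 100 indicates growth inhibition (40 means 60% inhibition), 0 means no net growth, and negative values indicate cell death.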 A number with no mark means an inactive call. The source made the active and inactive calls. The calls were made as follows: active = growth percent below 10; inactive = the rest.

For the compound `COc1ccc(-c2cc(-c3cc(OC)c(OC)c(OC)c3)nc(N3CCOCC3)c2C#N)cc1`, the growth in experiment [1] was 23.4%; in experiment [2], 83.8%; in experiment [3], 93.6%; in [4], 88.8%; in experiment [5] it was 73.8%; in [6] it was 58.4%. Moreover, the growth is 59.9% in [7]; 60% in experiment [8]; 61.3% in experiment [9]; 57.7% in experiment [10]; 93.5% in experiment [11]; 47.5% in [12]. Also, the growth in experiment [13] is 126%; in experiment [14], 75.3%; in experiment [15], 52.9%; in [16] it was 83.4%; in [17], 69.5%; in experiment [18], 76.6%. The growth is 74.2% in [19] and 90.3% in experiment [20].
Turning to `CCOc1cccc(NC2=C(Br)C(=O)C(C)=C(C)C2=O)c1`, the growth in experiment [1] was 67.5%; in experiment [2] it was 72%; in experiment [3] it was 96.2%; in experiment [4], 83.6%; in experiment [5], 100%; in experiment [6], -8.14% (active). The growth in [7] is 80.5%; in experiment [8] it was 103%; in [9], 104%; in experiment [10] it was 123%; in experiment [11] it was 104%; in [12], 0.431% (active). The growth is 91.4% in [13]; 34.3% in [14]; 113% in experiment [15]; 94.1% in experiment [16]; 101% in [17]; 94.9% in [18]. Moreover, the growth in [19] is 68%; in experiment [20], 87.1%.
Take `COc1ccc2c(c1)/C(=C/c1sc(=S)n(Cc3ccco3)c1O)C=N2`: the growth in experiment [1] is 51%; in experiment [2], 71.4%; in [3], 89%; in [4], 39.6%; in experiment [5], 9.07% (active); in [6], 77.5%. Also, the growth in experiment [7] is 32.5%; in experiment [8], 57.9%; in experiment [9], 46.2%; in experiment [10] it was 25.4%; in [11], 33.5%; in [12] it was 15.8%. Moreover, the growth in experiment [13] was 49.1%; in experiment [14], 56.5%; in experiment [15] it was 48.7%; in experiment [16], 52.8%; in experiment [17] it was 27.8%; in experiment [18] it was 11.2%. The growth is 61.3% in experiment [19] and 11.8% in [20].
Consider `CC1Cc2ccccc2N1NC(=O)c1ccc(Cl)c(S(N)(=O)=O)c1` (stereo not given), for which the growth in experiment [1] is 96.8%; in experiment [2], 97.8%; in experiment [3], 95.2%; in experiment [4], 95.8%; in experiment [5], 111%; in [6], 44.9%. In addition, the growth in [7] is 88%; in experiment [8], 107%; in experiment [9], 96.6%; in experiment [10], 108%; in [11], 108%; in experiment [12], 103%. The growth was 94.2% in experiment [13]; 104% in experiment [14]; 108% in experiment [15]; 106% in experiment [16]; 101% in [17]; 105% in experiment [18]. For the same compound, the results for the growth in experiment [19] and in experiment [20] were 102% and 98.2%, respectively.
As for `CC(=O)O.CN1[CH-]N(Cc2ccc(C#N)cc2)c2ccccc21.[Ag+]`, the growth was 105% in experiment [1]; 103% in experiment [2]; 105% in [3]; 108% in experiment [4]; 97.9% in [5]; 116% in experiment [6]. Also, the growth in experiment [7] is -89.1% (active); in experiment [8] it was 68%; in experiment [9], 103%; in experiment [10] it was 54%; in experiment [11], 111%; in experiment [12], 45.8%. In addition, the growth was 102% in experiment [13]; 110% in experiment [14]; 117% in experiment [15]; 109% in [16]; 110% in [17]; 106% in [18]. Further, the growth in experiment [19] is 81.2%; in experiment [20], 100%.
`Cc1nn(-c2ccccc2)c(-n2ccnc2)c1/C=N/Nc1nc(-c2ccc(F)cc2)cs1`: the growth is 58.1% in experiment [1]; 50.3% in experiment [2]; 88.8% in experiment [3]; 98.8% in experiment [4]; 83.3% in experiment [5]; 42.9% in [6]. For the same compound, the growth is 73.6% in experiment [7]; 65% in experiment [8]; 106% in experiment [9]; 70.8% in experiment [10]; 87.5% in [11]; 38.8% in [12]. Further, the growth is 83.2% in [13]; 79.6% in experiment [14]; 88.5% in experiment [15]; 76.9% in experiment [16]; 77.3% in [17]; 87.6% in [18]. For the same compound, the growth is 75.6% in [19] and 79.7% in experiment [20].
`O=C(Cc1ccc(F)c(Cl)c1)Nc1cc(C2(C(F)(F)F)CC2)nn1CC1CCCCC1`: the growth in [1] was -2.27% (active); in [2] it was 14.5%; in experiment [3], 9.83% (active); in experiment [4] it was -8.44% (active); in [5], 3.01% (active); in experiment [6], -14.9% (active). Also, the growth in experiment [7] is -28.1% (active); in experiment [8], 9.72% (active); in experiment [9], 9.17% (active); in experiment [10] it was -86.2% (active); in experiment [11], 20.9%; in experiment [12], 11.1%. Also, the growth in experiment [13] was -24.1% (active); in experiment [14] it was -60.3% (active); in experiment [15], -28.7% (active); in experiment [16], 9.97% (active); in [17], 1.21% (active); in [18], 8.62% (active). Moreover, the growth in experiment [19] was -9.88% (active); in experiment [20], 17.1%.
`CCCCOc1nc2c(C)cccc2cc1-c1cc(-c2ccc(Cl)cc2)nc(-c2ccc(Cl)cc2)c1`: the growth was 110% in [1]; 100% in experiment [2]; 97.1% in [3]; 103% in experiment [4]; 103% in [5]; 91.4% in [6]. Also, the growth was 97.4% in experiment [7]; 101% in experiment [8]; 102% in experiment [9]; 111% in [10]; 109% in experiment [11]; 91.2% in experiment [12]. In addition, the growth in experiment [13] was 95.5%; in [14] it was 89.5%; in experiment [15], 106%; in experiment [16], 92.7%; in experiment [17], 101%; in experiment [18], 96.8%. Also, the growth is 98.9% in [19] and 101% in [20].

The values above are taken from PubChem BioAssay (NCI).
